# An excerpt weighted towards active compounds, which were near 3% of everything screened.
# Mot1-301 SUMO: yeast Mot1-301 growth rescue at high temperature, primary screen, SUMOylation pathway inhibitor project, S. cerevisiae, ATP luminescence, 38.5C; S. cerevisiae Mot1-301 growth rescue; percent above DMSO median, 100 means doubled; growth rescue, % at 18.8 µM; 1% of 320,000 active;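 active = every valid replicate shows activation above 250% relative to neutral control wells; inactive = the rest, any valid replicate at or below 250%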;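 also: OY570 slx delta 5 strain wells were the positive control but not used for scaling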
# CHT block: inhibitors of human choline transporter CHT; CHT-expressing cells, membrane potential dye, choline response; active compounds read low; B-score at 10 µM; 0.86% of 310,000 active; AID 488975, 2010;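 active = B-score over 3 SD under the library average, and starting fluorescence ratio not unusually high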;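 also: choline stimulus applied at its EC90 after an EC20 pre-addition; B-score computed on integrated fluorescence ratio after choline addition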
# Target sequence (Q9GZV3 whole entry, looked up): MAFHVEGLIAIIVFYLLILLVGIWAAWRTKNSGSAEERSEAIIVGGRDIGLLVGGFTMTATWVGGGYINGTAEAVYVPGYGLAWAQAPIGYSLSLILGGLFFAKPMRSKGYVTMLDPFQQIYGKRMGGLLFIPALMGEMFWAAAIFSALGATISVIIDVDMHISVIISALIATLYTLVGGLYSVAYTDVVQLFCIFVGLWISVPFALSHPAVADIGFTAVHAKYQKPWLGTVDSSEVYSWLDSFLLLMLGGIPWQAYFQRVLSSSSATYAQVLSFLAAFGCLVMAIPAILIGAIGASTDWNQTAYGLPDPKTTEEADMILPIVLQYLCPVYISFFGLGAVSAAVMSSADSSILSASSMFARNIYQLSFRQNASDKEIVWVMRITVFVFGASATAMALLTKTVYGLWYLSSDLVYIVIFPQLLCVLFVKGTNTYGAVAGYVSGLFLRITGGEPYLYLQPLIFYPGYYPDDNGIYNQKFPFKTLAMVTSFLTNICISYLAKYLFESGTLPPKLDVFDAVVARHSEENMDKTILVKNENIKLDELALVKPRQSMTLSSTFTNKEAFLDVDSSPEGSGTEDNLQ
# CHT PAM: CHT positive allosteric modulators, primary screen, cell-based, membrane potential dye, choline EC20; 0.49% of 310,000 active; AID 488977, 2010; B-score at 10 µM; CHT-expressing cells; active compounds read high; LV-AA mutant CHT in HEK293 cells;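 active = initial fluorescence not abnormally high and integrated response B-score, plate-corrected, over 3 SD above library mean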
# A1 inh: caspase 3/7 activation in MEF A1-2A-BIM cells, primary screen, A1 inhibitor project, cell-based, luminescence, HTS; 0.066% of 330,000 active; Caspase-Glo 3/7 luminescence, 3 h; percent of clofoctol response, vehicle zero; caspase activation, % (concentration not given with the values);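 active = over half of replicate activation scores above 10%, or exactly half above 10 with the replicate mean above 10; inconclusive = replicate mean below 10 yet half the replicates above 10; inactive = over half of replicates below 10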
# NALP3 yeast inh: NALP3 inflammasome inhibitors in reconstituted yeast, primary screen, luminescence, uHTS; Yeast reconstituted NLRP3/ASC/caspase-1, beta-gal luminescence, 24 h; inhibition, % at 10 µM; 0.39% of 330,000 active;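 active = inhibition of 50% or more; inactive = inhibition below 50%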;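 also: plate controls were induced DMSO wells for no effect and uninduced yeast grown without galactose for full effect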
# NALP1 yeast inh: NALP1 inflammasome inhibitors in reconstituted yeast, colorimetric, S. cerevisiae, triplicate retest; S. cerevisiae NALP1/ASC/caspase-1 growth, X-gal OD620, 72 h; inhibition, % at 10 µM; 0.61% of 280,000 active; in the data active = inhibition mostly above about 24%, no sharp cut-off; inactive = mostly below about 32%
# * = called active by the depositor; i = inactive; ? = inconclusive; · = no result shown.
SMILES,Mot1-301 SUMO,CHT block,CHT PAM,A1 inh,NALP3 yeast inh,NALP1 yeast inh
COC(=O)[C@H](Cc1ccccc1)NC(=O)NCc1ccc(C)cc1,6.9,i,i,1.1,20.9,12.1
Cc1oc2cc(O)ccc2c(=O)c1Oc1ccc2ccccc2c1,-18.4,i,i,1.1,18.1,32.4*
CC(C)N1C/C(=C/c2cccnc2)C(=O)/C(=C/c2cccnc2)C1,·,·,·,·,·,105.8*
COc1cc(NC(=O)c2c(OC)cccc2OC)ccc1NC(=O)c1cc2ccccc2o1,135.4,i,i,-0.3,44.0,15.7
Cc1ccc(S(=O)(=O)N2CCN(C(=O)C3CSC4(C)CCC(=O)N34)CC2)cc1C (centres undefined),-5.3,i,i,0.2,8.4,·
COc1cc(NC(=O)c2ccccc2F)ccc1NC(=O)c1cc2ccccc2o1,114.1,i,i,13.8*,27.6,4.8
O=C(Nc1ccc(SC(F)F)cc1)c1ccc2c(=O)n3c(nc2c1)CCC3,-2.5,·,·,-1.4,-1.3,·
CCCCN(CC)CCCNC(=S)Nc1ccc2nc(N3CCN(CC)CC3)cc(C)c2c1,-16.0,-11.1*,i,0.9,23.2,6.4
CCC(=O)c1ccc(OCC(O)CN2CCN(S(=O)(=O)N3CCCCC3)CC2)cc1 (centres undefined),286.1*,i,i,0.0,27.9,6.1
Cc1cc(C(=O)N/N=C/c2ccc(N(C)C)o2)cs1,2.5,i,i,0.0,5.7,31.1*
O=C(COC(=O)c1ccc([N+](=O)[O-])s1)NCc1ccccc1,-3.1,i,i,-0.4,3.9,30.0
CCNc1nc(NC(C)C)nc(NC(C)(C)C)n1,-12.4,i,i,0.3,16.0,30.0*
CC(C)CNC(=O)C(=O)NCc1ccccn1,315.4*,i,i,1.2,7.0,4.1
N=c1c2c(ncn1Cc1ccco1)Oc1c(ccc3ccccc13)C2c1ccccc1 (centres undefined),-18.8,i,i,0.0,20.6,62.8*
COCCn1c(SCC(=O)Nc2ccc(S(=O)(=O)N(C)C)cc2)nc2ccccc21,10.8,i,i,0.3,-2.7,37.6*
COC(=O)c1ccccc1NC(=O)c1nc2nc(C)cc(C)n2n1,-3.6,i,i,-1.1,5.5,16.6
Cc1ccc(NC(=O)C(C)N2CCCC2)cc1Cl (centres undefined),-10.4,i,i,0.0,4.6,5.2
CC(C)Cn1c(N)cc(=O)n(C)c1=O,-7.0,i,i,0.9,20.2,7.4
COc1ccccc1C(CNC(=O)C1CCN(C(=O)Nc2ccccc2)CC1)N1CCCC1 (centres undefined),·,·,·,·,15.5,·
Cc1ccc(S(=O)(=O)NCC(=O)NCCc2c[nH]c3ccccc23)cc1C,-8.1,i,i,0.3,5.5,12.5
COc1ccccc1CNC(=O)COC(=O)c1cc2ccccc2o1,5.9,·,·,-0.3,15.7,·
O=C(c1ccc(-c2cccc(C(F)(F)F)c2)o1)N1CCCCCCC1,532.9*,i,i,0.1,14.4,·
Cc1[nH]c2ccccc2c1N=Nc1ccccc1C(=O)O,-0.7,i,i,-0.1,14.5,4.0
Cc1ccc(NC2=C(NC(=O)c3ccccc3)C(=O)c3ccccc3C2=O)cc1Cl,130.5,i,i,0.1,49.0,64.6*
O=C(Cc1ccc(Cl)cc1)Nc1ccc(S(=O)(=O)Nc2cnc3ccccc3n2)cc1,-5.4,i,i,0.4,22.7,-2.6
SMILES,Mot1-301 SUMO,CHT block,CHT PAM,A1 inh,NALP3 yeast inh,NALP1 yeast inh
O=C(CCn1cccn1)N1CCCC(N2CCN(c3cccc(Cl)c3)CC2)C1 (centres undefined),-5.2,i,i,0.6,3.5,6.0
COc1ccc2cc(C(=O)Nc3ccc(O)cc3)sc(=O)c2c1OC,-6.5,i,i,-0.4,-17.9,35.0
COc1cccc(OCC(=O)O/N=C(\N)c2ccncc2)c1,-0.2,i,i,0.4,-5.4,1.1
CC(=O)N(CC(C)(C)CC=C(C)C)c1ccccc1,638.0*,i,i,0.4,9.4,10.6
CN1CCN(CC(=O)N2c3ccc(S(=O)(=O)NCCNC(=O)OC(C)(C)C)cc3C(=O)Nc3cccnc32)CC1,-1.2,i,i,-2.2,8.5,·
COc1cccc(Cn2nnc(C(=O)Nc3cc(Cl)ccc3OC)c2N)c1,7.2,i,i,1.0,3.7,40.4*
Cc1nnn(C23CC4CC(CC(CC(=O)Nc5cccc(F)c5)(C4)C2)C3)n1,96.8,i,i,0.1,6.3,28.9*
COc1ccc(NC(=O)c2cc(-c3ccccn3)nc3ccccc23)cc1S(=O)(=O)N(C)C,-2.7,·,·,-0.8,15.7,·
CC(=O)N1CCN(c2ccc(C(N)=O)cc2[N+](=O)[O-])CC1,71.9,i,i,1.7,-6.0,31.8*
Cc1cccc2sc(N(CCCN3CCOCC3)C(=O)CS(=O)(=O)c3ccc(F)cc3)nc12,307.7,i,i,0.4,14.1,·
COc1ccccc1/C=C/C(=O)N1CCN(S(=O)(=O)c2cc(C)ccc2C)CC1,-7.0,·,·,-1.1,18.0,·
O=C(COC(=O)c1ccccc1NCCO)NCCC1=CCCCC1,93.5,i,i,-0.5,2.1,·
[2H]C([2H])(CCOS(N)(=O)=O)c1ccccc1,-0.7,i,i,-0.7,3.3,14.0
COc1ccc(CN(C(=O)c2nsc(Cl)c2Cl)C(C(=O)NC2CCCCC2)c2ccc(OC)cc2)cc1 (centres undefined),5.6,i,i,-0.4,16.5,-2.1
CC(=O)Nc1cccc(OCC(O)Cn2cnc3ccccc32)c1 (centres undefined),11.8,i,i,0.2,8.4,19.4
O=C(CCN1CCN(Cc2ccccc2)CC1)Nc1ccccc1Cl,326.7*,i,i,1.3,8.6,28.8
CCN(CC)c1ccc(NC(=O)c2cccc(C)c2OC)c(C)c1,-1.0,i,i,0.0,17.7,29.1*
CCOC(=O)c1sc(NC(=O)c2ccccc2)cc1C,-33.1,i,i,-7.4,32.6,6.9
ON1C(c2ccc(Cl)cc2Cl)N(O)[C@H]2CCCC[C@H]21 (some centres undefined),2.1,i,i,?,12.8,9.2
CC(C)(C)[C@H]1C=C(C(=O)O)O[C@@H](OCc2ccc(CO)cc2)C1,13.8,i,i,0.5,0.3,·
CCOC(=O)c1ccccc1NC(=O)COC(=O)C1=COCCO1,285.7*,i,i,0.4,7.4,35.2
Cn1c(C(=O)N2CCCC(C(=O)NCCN3CCOCC3)C2)cc2sccc21 (centres undefined),7.2,i,i,0.2,14.6,30.2*
CCOC(=O)C(=NC1CCS(=O)(=O)C1)NNc1ccc(Br)cc1 (centres undefined),372.5*,i,i,1.8,19.7,18.9

# Bioassay records from PubChem BioAssay.
